This note sets out measurements from paper PMC7862700, “An all-to-all approach to the identification of sequence-specific readers for epigenetic DNA modifications on cytosine”.

What all share (assay): DAPPL (digital affinity profiling via proximity ligation, sequencing); 10 mM Tris-HCl pH 7.5, 50 mM NaCl, 1 mM DTT, 4% glycerol, room temperature, 30 min; GST-TFs on glutathione beads, 16-mer random dsDNA library, 0.1% formaldehyde crosslink after washing; high values mean tight binding
Assay [1] deals with T1, FEV (Homo sapiens, UniProt Q99581 1-238).
T1 sequence: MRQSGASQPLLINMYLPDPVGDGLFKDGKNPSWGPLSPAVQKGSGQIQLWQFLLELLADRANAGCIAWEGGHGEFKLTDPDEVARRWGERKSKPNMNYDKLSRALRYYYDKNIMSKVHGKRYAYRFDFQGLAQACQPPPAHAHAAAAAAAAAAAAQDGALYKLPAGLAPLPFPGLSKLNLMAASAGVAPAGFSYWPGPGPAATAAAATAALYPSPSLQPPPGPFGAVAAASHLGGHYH
Conditions: protein: recombinant; tags: N-terminal GST; dsDNA, one strand shown. The method in brief: (§1)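 Beads coated with glutathione captured GST-fused human transcription factors that had been expressed in yeast, and the factors were then given DNA barcodes and pooled with a tag-only sample. The pools were incubated with 200 nmole of a random double-stranded 16-mer DNA library in Tris/NaCl/DTT/glycerol buffer for 30 min at room temperature, washed, crosslinked with 0.1% formaldehyde and proximity-ligated with BsaI/T4 ligase at 37 °C for 1 h. PCR amplification and Illumina NextSeq500 sequencing came last. Binding signal is each hexamer's read frequency for a factor divided by its frequency for the tag-only sample.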

Assay [2] deals with ETV5 (Homo sapiens, UniProt P41161 1-510). The note with it: protein: recombinant; tags: N-terminal GST; dsDNA, one strand shown. In a few lines: as §1
Chain of ETV5 (P41161 whole entry): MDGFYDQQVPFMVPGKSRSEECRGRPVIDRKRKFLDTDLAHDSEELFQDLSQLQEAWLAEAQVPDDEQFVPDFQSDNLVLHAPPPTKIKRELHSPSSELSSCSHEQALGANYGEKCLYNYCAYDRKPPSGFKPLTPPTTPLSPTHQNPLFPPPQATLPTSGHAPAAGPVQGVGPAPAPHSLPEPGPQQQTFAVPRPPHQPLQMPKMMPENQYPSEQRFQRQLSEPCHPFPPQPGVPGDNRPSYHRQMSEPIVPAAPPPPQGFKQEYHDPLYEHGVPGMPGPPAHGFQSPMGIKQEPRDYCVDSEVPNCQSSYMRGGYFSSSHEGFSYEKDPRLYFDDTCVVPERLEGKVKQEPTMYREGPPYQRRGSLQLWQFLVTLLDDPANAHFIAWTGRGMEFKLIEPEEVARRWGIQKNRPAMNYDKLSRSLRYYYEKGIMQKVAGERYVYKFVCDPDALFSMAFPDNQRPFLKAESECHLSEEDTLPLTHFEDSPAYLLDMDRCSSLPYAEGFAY
For assay [3], the target named is HSF1 (Homo sapiens, UniProt Q00613 1-529). The note with it: protein: recombinant; tags: N-terminal GST; chain copies: 3; dsDNA, one strand shown. In a few lines:
as §1

Assay [4] has as its target T2, SPIC (Homo sapiens, UniProt Q8N5J4 1-248).
T2 sequence: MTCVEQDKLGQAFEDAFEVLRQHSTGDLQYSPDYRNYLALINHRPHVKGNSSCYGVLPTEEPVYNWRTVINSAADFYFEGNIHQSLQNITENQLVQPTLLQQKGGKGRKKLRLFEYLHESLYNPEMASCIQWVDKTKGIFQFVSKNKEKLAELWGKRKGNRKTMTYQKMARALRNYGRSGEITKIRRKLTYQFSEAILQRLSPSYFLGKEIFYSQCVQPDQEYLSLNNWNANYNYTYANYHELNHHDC
The note with it: protein: recombinant; tags: N-terminal GST; dsDNA, one strand shown. In a few lines:
as §1

The target of assay [5] is ELF4 (Homo sapiens, UniProt Q99607 1-663). The note with it: protein: recombinant; tags: N-terminal GST; dsDNA, one strand shown. In a few lines:
as §1

Assay [6] concerns the target T3, ELK4 (Homo sapiens, UniProt P28324-2 1-405).
T3 sequence: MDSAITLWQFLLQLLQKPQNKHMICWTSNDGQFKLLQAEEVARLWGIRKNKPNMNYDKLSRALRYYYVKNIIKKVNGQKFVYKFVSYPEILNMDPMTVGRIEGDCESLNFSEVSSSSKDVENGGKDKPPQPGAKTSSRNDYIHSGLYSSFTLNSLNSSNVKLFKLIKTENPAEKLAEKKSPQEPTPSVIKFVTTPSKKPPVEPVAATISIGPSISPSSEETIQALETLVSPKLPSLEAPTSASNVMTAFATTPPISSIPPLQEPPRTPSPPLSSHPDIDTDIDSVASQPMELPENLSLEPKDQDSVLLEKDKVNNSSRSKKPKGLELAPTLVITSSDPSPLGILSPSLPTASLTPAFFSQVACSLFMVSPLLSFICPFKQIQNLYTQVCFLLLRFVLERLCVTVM
Conditions: protein: recombinant; tags: N-terminal GST; dsDNA, one strand shown. In a few lines: as §1

Assay [7] has as its target T4, ETV2 (Homo sapiens, UniProt O00321 1-342).
T4 sequence: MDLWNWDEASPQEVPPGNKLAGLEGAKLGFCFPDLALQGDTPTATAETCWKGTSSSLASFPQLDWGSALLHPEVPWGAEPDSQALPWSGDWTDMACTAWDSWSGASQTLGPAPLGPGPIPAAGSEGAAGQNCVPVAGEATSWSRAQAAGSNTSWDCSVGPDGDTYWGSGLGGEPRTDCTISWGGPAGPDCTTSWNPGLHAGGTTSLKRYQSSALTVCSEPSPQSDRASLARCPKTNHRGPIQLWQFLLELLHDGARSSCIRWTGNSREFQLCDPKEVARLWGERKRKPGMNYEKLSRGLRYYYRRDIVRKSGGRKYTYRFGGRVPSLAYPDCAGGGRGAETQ
The note with it: protein: recombinant; tags: N-terminal GST; dsDNA, one strand shown. In a few lines:
as §1

The target of assay [8] is T5, ELF3 (Homo sapiens, UniProt P78545 1-371).
T5 sequence: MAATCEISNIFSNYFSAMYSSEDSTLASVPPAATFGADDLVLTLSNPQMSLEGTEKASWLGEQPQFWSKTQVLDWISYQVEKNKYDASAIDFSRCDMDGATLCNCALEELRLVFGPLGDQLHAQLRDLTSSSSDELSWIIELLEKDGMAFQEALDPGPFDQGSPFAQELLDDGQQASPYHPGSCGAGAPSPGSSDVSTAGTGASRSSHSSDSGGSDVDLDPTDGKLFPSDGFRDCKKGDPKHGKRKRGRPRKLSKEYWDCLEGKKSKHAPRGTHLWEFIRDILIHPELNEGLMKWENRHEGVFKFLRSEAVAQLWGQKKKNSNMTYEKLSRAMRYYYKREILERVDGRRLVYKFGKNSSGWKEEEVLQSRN
Conditions: protein: recombinant; tags: N-terminal GST; dsDNA, one strand shown. In a few lines: as §1

Assay [9] deals with CRX (Homo sapiens, UniProt O43186 1-299). The note with it: protein: recombinant; tags: N-terminal GST; dsDNA, one strand shown. In a few lines: as §1
Chain of CRX (O43186 whole entry): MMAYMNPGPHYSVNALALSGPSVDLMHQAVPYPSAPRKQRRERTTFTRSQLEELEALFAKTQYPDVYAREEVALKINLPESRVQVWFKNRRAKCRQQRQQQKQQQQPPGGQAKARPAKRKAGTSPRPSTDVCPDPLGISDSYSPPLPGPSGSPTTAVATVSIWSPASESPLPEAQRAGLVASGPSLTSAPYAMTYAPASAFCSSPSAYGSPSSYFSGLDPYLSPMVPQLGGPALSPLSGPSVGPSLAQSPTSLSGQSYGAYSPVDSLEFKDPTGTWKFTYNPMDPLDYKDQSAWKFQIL
Assay [10] concerns the target ETV1 (Homo sapiens, UniProt P50549 1-477). The note with it: protein: recombinant; tags: N-terminal GST; dsDNA, one strand shown. In a few lines: as §1
Assay [11] concerns the target T6, ERF (Homo sapiens, UniProt P50548 1-548).
T6 sequence: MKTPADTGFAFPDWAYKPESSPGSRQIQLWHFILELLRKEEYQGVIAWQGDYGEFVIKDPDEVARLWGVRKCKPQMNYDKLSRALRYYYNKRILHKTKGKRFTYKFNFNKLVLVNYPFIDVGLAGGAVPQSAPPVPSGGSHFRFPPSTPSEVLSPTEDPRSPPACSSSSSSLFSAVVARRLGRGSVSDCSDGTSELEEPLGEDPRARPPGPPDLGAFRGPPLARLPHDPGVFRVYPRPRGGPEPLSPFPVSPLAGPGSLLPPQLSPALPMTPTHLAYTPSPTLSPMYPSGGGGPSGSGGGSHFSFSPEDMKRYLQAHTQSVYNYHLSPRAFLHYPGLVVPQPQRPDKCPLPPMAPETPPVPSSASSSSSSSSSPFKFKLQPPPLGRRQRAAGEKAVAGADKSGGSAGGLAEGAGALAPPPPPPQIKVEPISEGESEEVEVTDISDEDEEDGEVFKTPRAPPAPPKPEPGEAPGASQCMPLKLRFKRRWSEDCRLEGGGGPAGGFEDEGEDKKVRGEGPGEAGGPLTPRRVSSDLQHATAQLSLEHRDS
The note with it: protein: recombinant; tags: N-terminal GST; dsDNA, one strand shown. In a few lines: as §1

The target of assay [12] is T7, ETV3L (Homo sapiens, UniProt Q6ZN32 1-361).
T7 sequence: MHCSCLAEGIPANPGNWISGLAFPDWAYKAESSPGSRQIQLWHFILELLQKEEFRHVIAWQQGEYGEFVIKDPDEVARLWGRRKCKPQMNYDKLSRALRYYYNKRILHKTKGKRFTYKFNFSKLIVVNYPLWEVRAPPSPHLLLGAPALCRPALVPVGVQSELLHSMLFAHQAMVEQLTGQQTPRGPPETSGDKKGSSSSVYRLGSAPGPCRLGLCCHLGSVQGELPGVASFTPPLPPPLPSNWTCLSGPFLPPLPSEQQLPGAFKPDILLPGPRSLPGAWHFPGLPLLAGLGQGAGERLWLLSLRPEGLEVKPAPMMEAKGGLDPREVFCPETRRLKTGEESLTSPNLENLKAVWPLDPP
The note with it: protein: recombinant; tags: N-terminal GST; dsDNA, one strand shown. In a few lines:
as §1

Assay [13] addresses T8, ETS2 (Homo sapiens, UniProt P15036 1-469).
T8 sequence: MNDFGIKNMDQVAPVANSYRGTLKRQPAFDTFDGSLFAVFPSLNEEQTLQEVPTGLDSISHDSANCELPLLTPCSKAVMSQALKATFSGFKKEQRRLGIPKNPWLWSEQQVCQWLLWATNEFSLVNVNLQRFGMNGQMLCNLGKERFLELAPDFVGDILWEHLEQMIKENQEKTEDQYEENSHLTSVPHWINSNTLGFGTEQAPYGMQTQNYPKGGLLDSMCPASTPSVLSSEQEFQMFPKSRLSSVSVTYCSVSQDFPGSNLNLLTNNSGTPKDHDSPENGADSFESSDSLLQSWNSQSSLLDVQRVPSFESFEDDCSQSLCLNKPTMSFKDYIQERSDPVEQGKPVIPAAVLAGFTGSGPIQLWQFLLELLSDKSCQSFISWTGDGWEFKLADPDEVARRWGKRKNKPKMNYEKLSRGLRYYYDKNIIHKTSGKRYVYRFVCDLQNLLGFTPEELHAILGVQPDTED
Conditions: protein: recombinant; tags: N-terminal GST; dsDNA, one strand shown. In a few lines:
as §1

Assay [14] addresses T9, SPDEF (Homo sapiens, UniProt O95238 1-335).
T9 sequence: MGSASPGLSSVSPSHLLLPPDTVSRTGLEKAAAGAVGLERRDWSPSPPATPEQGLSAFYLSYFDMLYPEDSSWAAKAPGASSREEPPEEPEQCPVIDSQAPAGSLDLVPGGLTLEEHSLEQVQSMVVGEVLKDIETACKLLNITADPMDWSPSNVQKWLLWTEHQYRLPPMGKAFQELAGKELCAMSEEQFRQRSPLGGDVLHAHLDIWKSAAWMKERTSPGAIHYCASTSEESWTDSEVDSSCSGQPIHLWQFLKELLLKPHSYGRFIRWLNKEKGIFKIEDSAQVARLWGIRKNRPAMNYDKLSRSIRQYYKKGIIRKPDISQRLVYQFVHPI
Conditions: protein: recombinant; tags: N-terminal GST; dsDNA, one strand shown. The method in brief: as §1

The target in assay [15] is T10, ETV7 (Homo sapiens, UniProt Q9Y603 1-341).
T10 sequence: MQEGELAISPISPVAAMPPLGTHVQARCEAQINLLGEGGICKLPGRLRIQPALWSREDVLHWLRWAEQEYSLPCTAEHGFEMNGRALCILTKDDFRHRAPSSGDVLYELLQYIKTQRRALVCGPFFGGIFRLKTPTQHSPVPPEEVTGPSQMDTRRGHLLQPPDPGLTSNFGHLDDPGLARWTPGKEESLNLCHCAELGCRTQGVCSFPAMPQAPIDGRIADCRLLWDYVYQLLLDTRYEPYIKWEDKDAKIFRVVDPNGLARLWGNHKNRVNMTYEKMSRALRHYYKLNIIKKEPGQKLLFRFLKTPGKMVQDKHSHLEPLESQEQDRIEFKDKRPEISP
The note with it: protein: recombinant; tags: N-terminal GST; dsDNA, one strand shown. In a few lines:
as §1

Assay [16] has as its target T11, ELF5 (Homo sapiens, UniProt Q9UKW6-2 1-255).
T11 sequence: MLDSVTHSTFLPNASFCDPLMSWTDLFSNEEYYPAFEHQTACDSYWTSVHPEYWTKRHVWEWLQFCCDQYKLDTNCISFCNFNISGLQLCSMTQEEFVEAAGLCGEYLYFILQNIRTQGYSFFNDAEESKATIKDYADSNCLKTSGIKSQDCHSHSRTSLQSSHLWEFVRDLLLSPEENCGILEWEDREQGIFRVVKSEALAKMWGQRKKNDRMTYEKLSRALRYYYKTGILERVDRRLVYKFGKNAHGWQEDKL
Conditions: protein: recombinant; tags: N-terminal GST; dsDNA, one strand shown. The method in brief:
as §1

Assay [17] concerns the target T12, ETV3 (Homo sapiens, UniProt P41162-2 1-143).
T12 sequence: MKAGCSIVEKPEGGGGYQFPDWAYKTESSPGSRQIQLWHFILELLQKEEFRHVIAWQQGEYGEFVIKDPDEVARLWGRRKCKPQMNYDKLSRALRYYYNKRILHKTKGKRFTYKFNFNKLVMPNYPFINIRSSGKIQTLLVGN
The note with it: protein: recombinant; tags: N-terminal GST; dsDNA, one strand shown. The method in brief: as §1

The target of assay [18] is ETV6 (Homo sapiens, UniProt P41212 1-452). Conditions: protein: recombinant; tags: N-terminal GST; dsDNA, one strand shown. In a few lines: as §1
Chain of ETV6 (P41212 whole entry): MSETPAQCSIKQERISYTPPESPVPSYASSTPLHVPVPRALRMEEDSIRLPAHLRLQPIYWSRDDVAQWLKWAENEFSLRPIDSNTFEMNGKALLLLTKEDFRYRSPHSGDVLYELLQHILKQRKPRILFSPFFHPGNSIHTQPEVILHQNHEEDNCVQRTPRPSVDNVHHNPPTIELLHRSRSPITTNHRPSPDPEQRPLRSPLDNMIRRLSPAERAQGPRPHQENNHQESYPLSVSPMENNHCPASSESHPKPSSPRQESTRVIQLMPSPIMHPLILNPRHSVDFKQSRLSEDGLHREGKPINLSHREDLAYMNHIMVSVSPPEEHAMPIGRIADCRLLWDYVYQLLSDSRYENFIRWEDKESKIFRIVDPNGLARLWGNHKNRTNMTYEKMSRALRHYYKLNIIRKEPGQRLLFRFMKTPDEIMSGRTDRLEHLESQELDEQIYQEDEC

Chain of HSF1 (Q00613 whole entry): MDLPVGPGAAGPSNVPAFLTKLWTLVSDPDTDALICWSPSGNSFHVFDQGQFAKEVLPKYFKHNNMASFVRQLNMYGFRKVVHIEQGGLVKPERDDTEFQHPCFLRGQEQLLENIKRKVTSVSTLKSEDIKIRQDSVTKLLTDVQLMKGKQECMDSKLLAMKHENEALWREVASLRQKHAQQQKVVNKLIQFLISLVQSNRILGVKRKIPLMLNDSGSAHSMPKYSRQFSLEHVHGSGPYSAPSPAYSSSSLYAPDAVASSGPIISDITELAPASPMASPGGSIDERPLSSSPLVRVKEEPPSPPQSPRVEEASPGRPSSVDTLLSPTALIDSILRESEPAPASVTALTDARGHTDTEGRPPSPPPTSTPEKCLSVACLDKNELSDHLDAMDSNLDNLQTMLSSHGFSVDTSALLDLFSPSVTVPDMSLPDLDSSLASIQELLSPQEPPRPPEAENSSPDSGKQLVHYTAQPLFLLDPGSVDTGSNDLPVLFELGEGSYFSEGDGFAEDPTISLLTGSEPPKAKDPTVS
Chain of ETV1 (P50549 whole entry): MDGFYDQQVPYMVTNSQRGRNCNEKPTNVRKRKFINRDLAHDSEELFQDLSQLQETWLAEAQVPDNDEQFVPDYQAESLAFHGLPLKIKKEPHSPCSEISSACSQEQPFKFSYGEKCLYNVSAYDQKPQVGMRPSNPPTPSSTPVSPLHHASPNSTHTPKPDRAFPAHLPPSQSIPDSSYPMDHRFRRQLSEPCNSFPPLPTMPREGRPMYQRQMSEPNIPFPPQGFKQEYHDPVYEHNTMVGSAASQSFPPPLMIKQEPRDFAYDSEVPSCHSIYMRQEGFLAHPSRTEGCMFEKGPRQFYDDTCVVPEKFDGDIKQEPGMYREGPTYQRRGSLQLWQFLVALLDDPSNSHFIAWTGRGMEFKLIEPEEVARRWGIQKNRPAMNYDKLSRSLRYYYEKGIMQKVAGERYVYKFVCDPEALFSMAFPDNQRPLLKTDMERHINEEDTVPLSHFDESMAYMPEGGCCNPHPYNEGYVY
Chain of ELF4 (Q99607 whole entry): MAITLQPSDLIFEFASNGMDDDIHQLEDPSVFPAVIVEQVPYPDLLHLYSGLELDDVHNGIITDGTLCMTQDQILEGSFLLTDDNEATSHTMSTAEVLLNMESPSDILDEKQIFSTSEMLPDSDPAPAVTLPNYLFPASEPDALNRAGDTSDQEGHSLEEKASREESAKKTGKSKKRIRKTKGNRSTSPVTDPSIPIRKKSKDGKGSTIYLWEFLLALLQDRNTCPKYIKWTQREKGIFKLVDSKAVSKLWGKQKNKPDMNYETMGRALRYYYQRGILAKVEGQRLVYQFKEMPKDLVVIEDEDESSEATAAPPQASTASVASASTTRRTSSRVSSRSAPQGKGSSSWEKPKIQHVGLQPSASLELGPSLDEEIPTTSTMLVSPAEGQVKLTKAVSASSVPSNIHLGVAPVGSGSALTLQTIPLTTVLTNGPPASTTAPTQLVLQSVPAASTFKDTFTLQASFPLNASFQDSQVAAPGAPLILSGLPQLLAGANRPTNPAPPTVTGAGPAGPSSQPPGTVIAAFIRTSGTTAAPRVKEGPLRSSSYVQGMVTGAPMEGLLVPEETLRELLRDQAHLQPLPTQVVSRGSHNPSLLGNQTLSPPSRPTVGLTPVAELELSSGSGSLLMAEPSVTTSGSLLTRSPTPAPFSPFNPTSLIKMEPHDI

As to AAGCAT, the binding signal in assay [1] is 1.07 fold enrichment (6-mer frequency, TF over GST control); in [2] it was 1.06 fold enrichment (6-mer frequency, TF over GST control); in assay [3] it was 1.15 fold enrichment (6-mer frequency, TF over GST control); in assay [4], 1.06 fold enrichment (6-mer frequency, TF over GST control); in assay [5] it was 1.13 fold enrichment (6-mer frequency, TF over GST control); in [6] it was 1.19 fold enrichment (6-mer frequency, TF over GST control). In addition, the binding signal in [7] was 1.06 fold enrichment (6-mer frequency, TF over GST control); in [8], 1.17 fold enrichment (6-mer frequency, TF over GST control); in assay [9], 1.14 fold enrichment (6-mer frequency, TF over GST control); in assay [10] it was 1.04 fold enrichment (6-mer frequency, TF over GST control); in assay [11] it was 1.19 fold enrichment (6-mer frequency, TF over GST control); in assay [12], 1.09 fold enrichment (6-mer frequency, TF over GST control). Besides, the binding signal in assay [13] is 1.2 fold enrichment (6-mer frequency, TF over GST control); in assay [14] it was 1.08 fold enrichment (6-mer frequency, TF over GST control); in assay [15] it was 1.14 fold enrichment (6-mer frequency, TF over GST control); in assay [16], 1.06 fold enrichment (6-mer frequency, TF over GST control); in assay [17] it was 1.13 fold enrichment (6-mer frequency, TF over GST control); in assay [18], 1.14 fold enrichment (6-mer frequency, TF over GST control).
